Screening data: PubChem BioAssay, Broad Institute
This excerpt belongs to a sample that is enriched for hits.
BL2 CD40 inh = CD40 pathway inhibition in BL2 cells. BL2 NF-kB luciferase reporter, CD40L-induced, 4 h. inhibition, % at 10 µM. hit rate 0.94% among 83,000. AID 1053188;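 active means mean inhibition of at least 50% with a set share of replicates also reaching that level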;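 further: 0% = neutral control wells and 100% = IKK inhibitor VII at 50 µM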
Starred values were filed as active, the others as inactive; + = active, no number; ! = not active in a repeat; [ ] = remark or other dose.

SMILES	BL2 CD40 inh
Cc1ccc(-c2nc3ccccc3s2)cc1S(=O)(=O)N1CCOCC1	-4
CC(=O)N(C)C[C@@H]1OCc2ccccc2-c2ccccc2C(=O)N([C@H](C)CO)C[C@@H]1C	-6[25 µM]
FC(F)Sc1ccc(-n2c(-c3ccc(Cl)cc3)c[n+]3c2CCC3)cc1	14
O=C1N=C(N2CCOCC2)S/C1=C/c1ccc(-c2ccc(F)cc2)o1	-14
Cc1ccnc(NC(=O)c2ccc3c(c2)C(=O)N(CC2CCCO2)C3=O)c1 (stereo not given)	-73
Cc1cccc(-c2nc3cc(NC(=O)C4CCCO4)ccc3o2)c1 (stereo not given)	54*
Nc1ccc(-c2cccc3c(=O)cc(N4CCOCC4)oc23)cc1	58*[25 µM]
C[C@H](CO)N1C[C@H](C)[C@H](CN(C)S(=O)(=O)c2cccc(F)c2)OCc2ccccc2-c2c(n(C)c3ccccc23)C1=O	-3
COc1ccc(OC)c(S(=O)(=O)NC(=O)C2(C)CCN2C(=O)Cc2ccc(Cl)cc2Cl)c1 (stereo not given)	0
Nc1cccc2nc3ccccc3cc12	+
Cc1cccc(C)c1OCC(N)C(C)C (stereo not given)	5
CC1CCCN(S(=O)(=O)CCNC(=O)c2ccc3c(c2)OCO3)C1 (stereo not given)	9
CCCCC(NC(=O)c1ccc(Cl)cc1)C(=O)O (stereo not given)	-1
O=C(Nc1ccccc1N1CCOCC1)c1cnccn1	13
O=C(Nc1nc2c(s1)CCCC2)c1cccnc1	-67
CC(C)=NNc1ncnc2nc[nH]c12	-17
O=C(/C=C/Sc1ccccc1)c1ccccc1	-26
CC(=O)[C@H]1CCC2C3CC=C4C[C@@H](O)CC[C@]4(C)C3CC[C@@]21C (stereo not given in full)	4
CC(C)CC#Cc1ccc([C@H]2[C@@H](CO)N3C(=O)CN(C(=O)c4ccccn4)C[C@H]23)cc1	-1[25 µM]
CN(C)CC(=O)N[C@@H]1C=C[C@H](CC(=O)NCc2ccc(Cl)cc2)O[C@H]1CO	3[25 µM]
O=[N+]([O-])c1cccc2cnccc12	11
C1CCC2=NCCCN2CC1	3
N#Cc1ccc(-c2ccc3c(c2)[C@H]2[C@H](CCN2C(=O)C2CC2)[C@@H](CO)N3)cc1	68*
O=S(=O)(c1ccccc1)N1CCN(S(=O)(=O)c2ccccc2)c2ccccc21	5
O=C(Nc1ccccc1F)N1CCCCN2[C@H](C1)[C@@H](c1ccc(/C=C/c3ccccc3)cc1)[C@@H]2CO	-2[25 µM]
SMILES	BL2 CD40 inh
CCOc1ccc(S(=O)(=O)Nc2cccc(C(=O)N3CCN(c4cccc(OC)c4)CC3)c2)cc1	6
Cc1nc(-c2ccc(F)cc2)c(CC(=O)N(C)CC(=O)Nc2ccccc2C(F)(F)F)s1	6
COc1ccc(S(=O)(=O)Nc2ccc3c(c2)C(=O)N([C@@H](C)CO)C[C@H](C)[C@@H](CN(C)Cc2ccc(C(F)(F)F)cc2)OCCCC[C@@H](C)O3)cc1	76*[25 µM]
COc1cc2oc(-c3ccc(O)cc3)cc(=O)c2c(OC)c1O	-18
COc1ccc(C(=O)Nc2cccc(OC(=O)c3ccco3)c2)cc1	-26
C=C1C(=O)OC2C=C(CO)C3OC3C3OC3(C)CC(OC(=O)/C(=C/C)COC(C)=O)C12 (stereo not given)	101*
COc1ccc(C#Cc2ccc([C@H]3[C@@H](CO)N4CCCCN(C(=O)Nc5cccc(F)c5)C[C@H]34)cc2)cc1	22[25 µM]
CN1CCN(Cc2nc3ccccc3c(=O)n2Cc2nc(-c3ccc4ccccc4c3)cs2)CC1	60*
CO[C@H]1CC[C@@H]2CCOc3c(C#N)cccc3C(=O)N(C)CC3(CCCCC3)CC(=O)N(C)C[C@H]1O2	-4[25 µM]
O=C(c1ccncc1)N1C[C@@H]2N[C@H](C1)C2c1ccc(/C=C/c2ccccc2)cc1 (stereo not given in full)	26[25 µM]
COc1ccc(CNC(=O)C(C)OC(=O)Cn2cnc3c2c(=O)n(C)c(=O)n3C)cc1 (stereo not given)	-1
O=C(c1ccccc1)N1CCCC(C(=O)N2CCN(c3ccccc3)CC2)C1 (stereo not given)	3
O=C(NCCc1ccccc1)c1cccc(N2CCCC2=O)c1	71*
CCn1c(CCC(N)=O)nnc1SCC(=O)Nc1cccc(S(=O)(=O)N2CCCC2)c1	4
COc1cccc(-c2ccc3n(c2=O)C[C@H]2N[C@@H]3[C@@H](C(=O)N3CCCCC3)[C@@H]2CO)c1	5[25 µM]
O=C(C1CC1)N1C[C@@H]2N[C@H](C1)C2c1ccc(-c2cccc(F)c2)cc1 (stereo not given in full)	60*!
Cc1cc(C(=O)N2CCC(C(=O)O)CC2)c(C)o1	0
CCCN(CC1CC1)C(=O)CCc1nnc(C(OC)c2ccccc2)o1 (stereo not given)	-8
COc1cccc(CC(=O)n2nc(N)c3cc4ccc(OC)cc4nc32)c1	4
O=C(Nc1cccnc1)c1ccccc1-c1ccccc1	3
